Assay results published in the supplement of paper PMC10849652.
The full data set covers some 8,800 targets. This sample favours those with a hit. About 0.5% of all pairs of compound and target were hits.

Tests used:
Experiment in all cases: log2 fold change, soluble protein after heating vs DMSO (PISA); higher = thermal stabilisation; K562 lysate, 10 uM; active = over 0.2 and 3.5 SD of the protein, either way, in both replicates (recomputed)
[1] = compound: C1=CC=C(C=C1)[C@H](COC2=CC3=C(C=C2)NC(=O)N3)NC(=O)C4=CC=CN(C4=O)CC5=CC(=C(C=C5)F)F
In short: (§1)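 The values are log-two fold changes in thermal stability compared with solvent controls and come from duplicates. They were obtained by TMTpro 16plex LC-MS/MS, with channel sums equalised, on the supernatant after 21,000xg for 90 min. That supernatant came from crude K562 extract at 1 mg/mL protein treated with 10 μM compound for 30 min, heated for 3 min across 48°C-58°C, pooled and brought to 0.5% NP-40 at 4°C.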

[2] = compound: CC1=C(SC2=C1C(=N[C@H](C3=NN=C(N32)C)CC(=O)N)C4=CC=C(C=C4)Cl)C
In short: as §1

[3] = compound: CC1=C2C(=CC=C1)N=C(N(C2=O)C3=CC=CC=C3C)CN4C=NC5=C(N=CN=C54)N
In short: as §1

[4] = compound: Cc1sc2c(c1C)C(c1ccc(Cl)cc1)=N[C@@H](CC(=O)OC(C)(C)C)c1nnc(C)n1-2
In short: as §1

[5] = compound: c1ccc([C@@H]2C[C@H]2NC2CCNCC2)cc1
In short: as §1

Measured: log2 fold change

FAM118B (UniProt Q9BPY3)
inactive: [1] -0.025 | [2] -0.062 | [3] -0.01 | [4] -0.018 | [5] 0.01

FTSJ3 (UniProt Q8IY81)
inactive: [1] 0.022 | [2] -0.051 | [3] -0.007 | [4] -0.003 | [5] 0.083

DVL2 (UniProt O14641)
inactive: [1] -0.012 | [2] -0.01 | [3] 0.032 | [4] 0.098 | [5] -0.017

ESYT2 (UniProt H7BXI1)
inactive: [1] 0.004 | [2] 0.018 | [3] -0.001 | [4] 0.048 | [5] 0.036

EIF2B4 (UniProt Q9UI10)
inactive: [1] 0.028 | [2] 0.079 | [3] -0.005 | [4] -0.224

FAM118A (UniProt Q9NWS6)
inactive: [1] -0.028 | [2] -0.033 | [3] -0.021 | [4] -0.108 | [5] -0.015

GAPVD1 (UniProt Q14C86)
inactive: [1] 0.036 | [2] -0.067

EAPP (UniProt Q56P03)
inactive: [1] 0.008 | [2] 0.048 | [3] 0.137 | [4] 0.029 | [5] -0.079

ESRRA (UniProt P11474)
Chain of UniProt P11474 (P11474 whole entry, looked up): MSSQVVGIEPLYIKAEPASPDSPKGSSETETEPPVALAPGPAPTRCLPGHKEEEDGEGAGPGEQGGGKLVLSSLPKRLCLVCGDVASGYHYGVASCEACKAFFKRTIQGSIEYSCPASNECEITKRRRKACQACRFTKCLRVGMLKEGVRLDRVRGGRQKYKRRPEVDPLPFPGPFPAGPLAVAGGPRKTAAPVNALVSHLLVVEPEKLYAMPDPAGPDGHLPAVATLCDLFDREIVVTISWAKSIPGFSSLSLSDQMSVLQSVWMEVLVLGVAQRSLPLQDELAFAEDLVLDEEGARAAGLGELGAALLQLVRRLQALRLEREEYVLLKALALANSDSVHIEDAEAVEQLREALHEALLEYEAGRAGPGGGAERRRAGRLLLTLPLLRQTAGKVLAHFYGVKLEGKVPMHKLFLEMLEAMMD
inactive: [1] 0.204 | [2] -0.018 | [3] 0.029 | [4] 0.046 | [5] 0.264

ENY2 (UniProt Q9NPA8)
inactive: [1] 0.033 | [2] -0.001 | [3] -0.162 | [4] 0.117 | [5] 0.386

ETHE1 (UniProt O95571)
inactive: [1] 0.008 | [2] 0.003 | [3] 0.008 | [4] 0.048 | [5] -0.147

ERAL1 (UniProt O75616)
Chain of UniProt O75616 (O75616 whole entry, looked up): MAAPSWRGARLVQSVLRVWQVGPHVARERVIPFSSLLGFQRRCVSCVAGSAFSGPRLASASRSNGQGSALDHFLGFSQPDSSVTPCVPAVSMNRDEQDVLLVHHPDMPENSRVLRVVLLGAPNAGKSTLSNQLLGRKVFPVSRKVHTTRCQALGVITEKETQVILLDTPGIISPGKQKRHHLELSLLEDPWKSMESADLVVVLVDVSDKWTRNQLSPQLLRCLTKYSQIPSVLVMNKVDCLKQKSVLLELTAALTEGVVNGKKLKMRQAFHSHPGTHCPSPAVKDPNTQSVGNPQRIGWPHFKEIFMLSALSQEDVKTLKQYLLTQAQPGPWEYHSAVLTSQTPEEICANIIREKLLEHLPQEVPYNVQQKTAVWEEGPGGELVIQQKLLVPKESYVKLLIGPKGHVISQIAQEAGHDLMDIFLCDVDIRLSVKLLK
inactive: [1] -0.048 | [2] 0.033 | [3] 0.007 | [4] 0.009 | [5] 0.075

DSN1 (UniProt Q9H410)
Chain of UniProt Q9H410 (Q9H410 whole entry, looked up): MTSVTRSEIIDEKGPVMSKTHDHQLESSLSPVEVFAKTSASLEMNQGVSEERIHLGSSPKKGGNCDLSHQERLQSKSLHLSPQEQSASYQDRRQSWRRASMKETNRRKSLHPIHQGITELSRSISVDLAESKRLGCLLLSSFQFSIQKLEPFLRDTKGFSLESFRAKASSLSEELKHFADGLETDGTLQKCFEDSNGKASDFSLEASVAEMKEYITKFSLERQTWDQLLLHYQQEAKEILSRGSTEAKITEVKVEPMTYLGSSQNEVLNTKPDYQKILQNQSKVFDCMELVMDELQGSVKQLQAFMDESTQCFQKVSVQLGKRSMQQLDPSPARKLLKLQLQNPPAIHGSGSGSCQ
inactive: [1] -0.012 | [2] 0.053 | [3] 0.019 | [4] -0.013 | [5] 0.02

EMC7 (UniProt Q9NPA0)
inactive: [1] 0.01 | [2] 0.02 | [3] 0.024 | [4] 0.005 | [5] -0.141

EMP3 (UniProt P54852)
inactive: [1] 0.026 | [2] -0.028 | [3] -0.038 | [4] -0.113 | [5] -0.345

GCN1 (UniProt Q92616)
Chain of UniProt Q92616 (Q92616 whole entry, looked up): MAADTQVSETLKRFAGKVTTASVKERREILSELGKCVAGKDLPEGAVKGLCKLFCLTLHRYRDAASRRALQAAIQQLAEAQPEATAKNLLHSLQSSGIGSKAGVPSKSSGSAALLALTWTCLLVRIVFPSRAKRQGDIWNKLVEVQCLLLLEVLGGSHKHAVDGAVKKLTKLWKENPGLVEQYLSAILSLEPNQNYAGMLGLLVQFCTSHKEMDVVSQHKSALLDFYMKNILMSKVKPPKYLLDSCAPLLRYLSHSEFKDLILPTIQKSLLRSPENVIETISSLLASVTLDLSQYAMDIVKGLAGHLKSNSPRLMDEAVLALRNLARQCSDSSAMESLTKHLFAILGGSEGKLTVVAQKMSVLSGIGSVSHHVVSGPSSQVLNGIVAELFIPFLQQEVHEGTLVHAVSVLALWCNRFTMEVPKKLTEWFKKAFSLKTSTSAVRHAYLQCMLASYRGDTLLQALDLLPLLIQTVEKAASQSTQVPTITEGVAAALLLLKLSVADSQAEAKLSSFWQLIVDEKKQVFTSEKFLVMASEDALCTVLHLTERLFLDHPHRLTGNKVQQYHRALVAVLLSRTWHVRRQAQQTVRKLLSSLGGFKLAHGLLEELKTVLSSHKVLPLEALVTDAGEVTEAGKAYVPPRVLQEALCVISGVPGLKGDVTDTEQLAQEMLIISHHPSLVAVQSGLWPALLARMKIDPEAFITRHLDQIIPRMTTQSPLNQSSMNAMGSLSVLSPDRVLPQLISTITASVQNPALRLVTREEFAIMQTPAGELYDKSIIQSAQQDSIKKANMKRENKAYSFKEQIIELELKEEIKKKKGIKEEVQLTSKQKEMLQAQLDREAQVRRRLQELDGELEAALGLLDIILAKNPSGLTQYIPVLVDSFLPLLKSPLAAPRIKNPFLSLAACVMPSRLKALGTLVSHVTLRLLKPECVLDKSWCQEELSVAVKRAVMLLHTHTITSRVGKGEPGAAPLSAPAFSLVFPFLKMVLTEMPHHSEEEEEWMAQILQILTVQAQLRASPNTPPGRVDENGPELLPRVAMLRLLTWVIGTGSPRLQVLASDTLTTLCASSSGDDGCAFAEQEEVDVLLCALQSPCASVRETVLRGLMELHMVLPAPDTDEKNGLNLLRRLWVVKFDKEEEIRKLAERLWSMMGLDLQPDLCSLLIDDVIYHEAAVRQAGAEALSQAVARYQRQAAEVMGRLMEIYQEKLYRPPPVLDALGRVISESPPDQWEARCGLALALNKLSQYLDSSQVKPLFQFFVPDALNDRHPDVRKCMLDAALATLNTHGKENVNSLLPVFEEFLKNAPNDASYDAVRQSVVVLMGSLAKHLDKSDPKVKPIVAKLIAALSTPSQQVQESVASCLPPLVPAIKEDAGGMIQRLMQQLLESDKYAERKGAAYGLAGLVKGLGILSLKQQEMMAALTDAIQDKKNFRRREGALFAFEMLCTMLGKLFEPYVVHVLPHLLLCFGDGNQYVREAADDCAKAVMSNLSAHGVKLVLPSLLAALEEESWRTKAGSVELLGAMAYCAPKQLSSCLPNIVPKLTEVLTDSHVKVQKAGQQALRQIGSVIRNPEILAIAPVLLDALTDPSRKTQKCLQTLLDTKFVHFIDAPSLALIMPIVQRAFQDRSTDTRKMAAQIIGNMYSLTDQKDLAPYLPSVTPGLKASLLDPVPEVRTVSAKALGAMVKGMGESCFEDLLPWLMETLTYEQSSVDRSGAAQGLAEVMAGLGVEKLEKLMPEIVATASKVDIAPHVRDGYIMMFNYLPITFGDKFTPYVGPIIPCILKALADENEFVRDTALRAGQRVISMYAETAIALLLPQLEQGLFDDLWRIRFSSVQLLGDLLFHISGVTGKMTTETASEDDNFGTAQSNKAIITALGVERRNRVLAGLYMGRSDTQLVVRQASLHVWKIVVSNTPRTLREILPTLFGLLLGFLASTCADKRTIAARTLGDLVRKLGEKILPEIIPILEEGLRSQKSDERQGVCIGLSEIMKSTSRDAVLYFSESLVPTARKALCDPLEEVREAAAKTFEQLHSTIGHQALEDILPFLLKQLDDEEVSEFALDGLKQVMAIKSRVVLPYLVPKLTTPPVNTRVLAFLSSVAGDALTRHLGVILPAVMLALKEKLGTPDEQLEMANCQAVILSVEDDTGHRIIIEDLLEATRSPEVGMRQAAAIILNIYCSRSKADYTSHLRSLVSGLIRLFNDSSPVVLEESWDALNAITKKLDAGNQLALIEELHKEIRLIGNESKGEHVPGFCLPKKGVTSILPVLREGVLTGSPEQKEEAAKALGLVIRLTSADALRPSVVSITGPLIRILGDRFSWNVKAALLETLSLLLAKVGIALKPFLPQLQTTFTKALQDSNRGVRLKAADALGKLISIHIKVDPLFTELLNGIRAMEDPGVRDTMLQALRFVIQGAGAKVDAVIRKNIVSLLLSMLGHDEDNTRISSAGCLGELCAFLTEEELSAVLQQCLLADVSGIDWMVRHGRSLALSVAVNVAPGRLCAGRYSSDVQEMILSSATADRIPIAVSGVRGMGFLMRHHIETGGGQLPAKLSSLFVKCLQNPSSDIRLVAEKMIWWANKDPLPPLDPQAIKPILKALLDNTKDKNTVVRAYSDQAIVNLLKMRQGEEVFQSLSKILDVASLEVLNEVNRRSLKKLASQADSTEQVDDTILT
inactive: [1] -0.046 | [2] 0.003 | [3] 0.019 | [4] 0.035 | [5] 0.063

ERLIN2 (UniProt O94905)
inactive: [1] 0.009 | [2] -0.007 | [3] 0.016 | [4] -0.126 | [5] 0.143

FTL (UniProt P02792)
Chain of UniProt P02792 (P02792 whole entry, looked up): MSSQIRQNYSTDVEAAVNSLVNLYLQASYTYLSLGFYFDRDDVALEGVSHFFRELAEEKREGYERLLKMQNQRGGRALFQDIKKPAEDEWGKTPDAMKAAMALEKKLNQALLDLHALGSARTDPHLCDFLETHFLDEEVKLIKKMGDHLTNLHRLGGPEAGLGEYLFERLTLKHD
inactive: [1] -0.067 | [2] 0.127 | [3] -0.034 | [4] -0.03 | [5] -0.031

DTWD1 (UniProt Q8N5C7)
Chain of UniProt Q8N5C7 (Q8N5C7 whole entry, looked up): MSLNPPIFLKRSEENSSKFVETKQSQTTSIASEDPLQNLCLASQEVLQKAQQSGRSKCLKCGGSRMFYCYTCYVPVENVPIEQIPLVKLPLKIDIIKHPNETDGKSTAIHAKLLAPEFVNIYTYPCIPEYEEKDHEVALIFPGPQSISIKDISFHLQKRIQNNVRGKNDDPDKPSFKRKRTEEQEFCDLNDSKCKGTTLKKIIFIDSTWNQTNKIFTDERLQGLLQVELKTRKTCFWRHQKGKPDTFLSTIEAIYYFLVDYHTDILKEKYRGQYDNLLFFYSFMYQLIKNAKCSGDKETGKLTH
inactive: [1] -0.003 | [2] 0.075 | [3] -0.004 | [4] 0.039 | [5] 0.095

FARSB (UniProt Q9NSD9)
inactive: [1] -0.014 | [2] 0.036 | [3] -0.004 | [4] 0.02 | [5] 0.052

FNBP1L (UniProt Q5T0N5)
inactive: [1] -0.082 | [2] -0.009 | [3] 0.012 | [4] -0.032 | [5] 0.029

EIF2B3 (UniProt Q9NR50)
inactive: [1] -0.047 | [2] 0.008 | [3] -0.01 | [4] 0.004 | [5] 0.107

DYNC1I2 isoform 5 (UniProt Q13409)
inactive: [1] 0.049 | [2] -0.03 | [3] -0.012 | [4] -0.018 | [5] 0.021

FIGNL1 (UniProt Q6PIW4)
Chain of UniProt Q6PIW4 (Q6PIW4 whole entry, looked up): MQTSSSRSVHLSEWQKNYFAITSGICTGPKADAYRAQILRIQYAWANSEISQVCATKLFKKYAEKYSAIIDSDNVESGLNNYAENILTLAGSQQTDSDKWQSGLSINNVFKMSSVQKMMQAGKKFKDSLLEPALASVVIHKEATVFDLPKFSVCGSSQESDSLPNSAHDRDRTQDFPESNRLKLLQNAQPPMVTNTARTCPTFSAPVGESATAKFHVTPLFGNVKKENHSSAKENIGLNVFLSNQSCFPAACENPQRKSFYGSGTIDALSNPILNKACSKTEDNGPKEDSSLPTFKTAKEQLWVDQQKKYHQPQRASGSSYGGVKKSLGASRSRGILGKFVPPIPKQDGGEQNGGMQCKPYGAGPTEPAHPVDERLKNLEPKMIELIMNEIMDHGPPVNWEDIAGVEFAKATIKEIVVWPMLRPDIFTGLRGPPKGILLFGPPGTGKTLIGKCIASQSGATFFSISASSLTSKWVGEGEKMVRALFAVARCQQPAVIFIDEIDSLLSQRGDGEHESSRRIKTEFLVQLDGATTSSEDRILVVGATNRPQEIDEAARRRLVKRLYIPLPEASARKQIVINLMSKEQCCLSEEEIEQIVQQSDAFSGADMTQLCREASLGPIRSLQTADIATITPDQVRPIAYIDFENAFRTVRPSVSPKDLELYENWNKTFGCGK
inactive: [1] -0.033 | [2] 0.01 | [3] 0.028 | [4] 0.051 | [5] 0.085

FYN (UniProt P06241)
inactive: [1] -0.323 | [2] -0.231 | [3] -0.052 | [4] 0.019 | [5] -0.112

EHD2 (UniProt Q9NZN4)
inactive: [1] -0.074 | [2] -0.065 | [3] 0.003 | [4] -0.069 | [5] 0.087

EXOC3 (UniProt O60645)
inactive: [1] -0.026 | [2] -0.019 | [3] 0.053 | [4] -0.017 | [5] 0.08
